Holding throughout (settings): primary human HUVEC with PBMC; actives raise or lower the signal
Read-out in assay [1]: Macrophage colony-stimulating factor (MCSF), CSF1 (gene 1435)
The assay is described as follows: BSK_LPS_MCSF: BioMAP Diversity Plus: LPS Assay for Macrophage colony-stimulating factor (MCSF) Biomarker Activity (AID 2283083). In short, it runs like this:
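Compound is added to a human vascular primary co-culture of umbilical vein endothelium and blood mononuclear cells. After 24 h, M-CSF is quantified by ELISA. Signal changes are fitted in both directions against DMSO.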

Read-out in assay [2]: Tissue Factor, F3 (gene 2152)
As to the kind of experiment: BSK_LPS_TissueFactor: BioMAP Diversity Plus: LPS Assay for Tissue Factor Biomarker Activity (AID 2283084). In outline: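 In this co-culture system of umbilical vein endothelium with PBMC, stimulated with LPS, cell-surface CD142 is detected by ELISA at 24 h. Endpoint values derive from bidirectional fitting, DMSO serving as baseline.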

Read-out in assay [3]: Tumor necrosis factor (Homo sapiens) (UniProt P01375)
As to the kind of experiment: BSK_LPS_TNFa: BioMAP Diversity Plus: LPS Assay for Tumour Necrosis Factor alpha (TNFa) Biomarker Activity (AID 2283085).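 As to AC50: TNFa protein level quantified by ELISA in the co-culture.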 In outline:
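Cells (umbilical vein endothelium plus peripheral blood mononuclear cells) were dosed with chemical, incubated 24 h, then TNFa was quantified by ELISA; values derive from bidirectional fitting with DMSO as baseline.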

Read-out in assay [4]: Vascular cell adhesion molecule 1 (VCAM1), VCAM1 (gene 7412)
The assay is described as follows: BSK_LPS_VCAM1: BioMAP Diversity Plus: LPS Assay for Vascular cell adhesion molecule 1 (VCAM1) Biomarker Activity (AID 2283086). In short, it runs like this:
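Cells are dosed in an LPS-stimulated endothelial/mononuclear co-culture and, after 24 h, VCAM-1 is quantified by ELISA. Activity in either direction is fitted relative to the DMSO negative control.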

Read-out in a further assay: CD38, CD38 (gene 952)
The assay is described as follows: BSK_SAg_CD38: BioMAP Diversity Plus: SAg Assay for CD38 Biomarker Activity (AID 2283087). In short, it runs like this: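 CD38 quantified by ELISA (fluorescence) in a superantigen-activated endothelial cell–PBMC co-culture at 24 h post-dose. Activity fitted in both directions relative to DMSO; parallel SRB and Alamar Blue cytotoxicity read-outs.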

Read-out in another assay: CD40, CD40 (gene 958)
As to the kind of experiment: BSK_SAg_CD40: BioMAP Diversity Plus: SAg Assay for CD40 Biomarker Activity (AID 2283088). In outline: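 Fluorescence ELISA read-out of CD40 from umbilical vein endothelium plus peripheral blood mononuclear cells, sampled 24 h after dosing. Values come from bidirectional curve fitting with DMSO as baseline.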

Read-out in another assay: CD69, CD69 (gene 969)
The assay is described as follows: BSK_SAg_CD69: BioMAP Diversity Plus: SAg Assay for CD69 Biomarker Activity (AID 2283089).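 As to AC50: cell surface CD69 protein quantified by ELISA with fluorescence detection.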 In outline: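 Primary human vascular co-culture (umbilical vein endothelium with peripheral blood mononuclear cells) exposed to test chemical for 24 h. CD69 levels quantified by fluorescence ELISA; DMSO served as negative control for bidirectional fitting.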

Read-out in assay [5]: Monocyte Chemoattractant Protein-1 (MCP1), CCL2 (gene 6347)
As to the kind of experiment: BSK_SAg_MCP1: BioMAP Diversity Plus: SAg Assay for Monocyte Chemoattractant Protein-1 (MCP1) Biomarker Activity (AID 2283090). In outline:
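Values derive from bidirectional fitting of ELISA-measured MCP1 against DMSO controls. Readings were taken 24 h after dosing human vascular endothelial cells co-cultured with peripheral blood mononuclear cells under superantigen stimulation.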

Read-out in assay [6]: E-selectin (Homo sapiens) (UniProt P16581)
The assay is described as follows: BSK_SAg_Eselectin: BioMAP Diversity Plus: SAg Assay for Eselectin Biomarker Activity (AID 2283091). In outline: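 Primary human endothelial cells and peripheral blood mononuclear cells were co-cultured and exposed to chemical for 24 hours. E-selectin levels were then quantified by ELISA, with bidirectional curve fitting normalised to DMSO controls.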

Read-out in assay [7]: Monokine induced gamma interferon (MIG), CXCL9 (gene 4283)
The assay is described as follows: BSK_SAg_MIG: BioMAP Diversity Plus: SAg Assay for Monokine induced gamma interferon (MIG) Biomarker Activity (AID 2283092). In short, it runs like this:
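Endothelial cells and PBMC were co-cultured, exposed to test chemicals, and sampled 24 h later. MIG was measured by ELISA, and responses were fitted in both directions relative to DMSO.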

More than one record can exist for a structure, and the calls need not agree. Calls of active or inactive are those of the source. The calls were made as follows: active = hit-call score of the fitted dose curve at least 0.9, where 1 is the maximum; inactive = score below 0.9.

Chain of Tumor necrosis factor (Homo sapiens) (P01375 whole entry, looked up): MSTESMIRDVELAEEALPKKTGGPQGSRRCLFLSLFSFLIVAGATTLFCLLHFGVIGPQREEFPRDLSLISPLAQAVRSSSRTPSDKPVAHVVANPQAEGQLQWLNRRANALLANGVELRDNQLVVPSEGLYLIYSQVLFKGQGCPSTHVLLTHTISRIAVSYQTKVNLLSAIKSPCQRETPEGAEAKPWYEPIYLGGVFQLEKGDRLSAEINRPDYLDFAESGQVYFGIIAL
Chain of E-selectin (Homo sapiens) (P16581 whole entry, looked up): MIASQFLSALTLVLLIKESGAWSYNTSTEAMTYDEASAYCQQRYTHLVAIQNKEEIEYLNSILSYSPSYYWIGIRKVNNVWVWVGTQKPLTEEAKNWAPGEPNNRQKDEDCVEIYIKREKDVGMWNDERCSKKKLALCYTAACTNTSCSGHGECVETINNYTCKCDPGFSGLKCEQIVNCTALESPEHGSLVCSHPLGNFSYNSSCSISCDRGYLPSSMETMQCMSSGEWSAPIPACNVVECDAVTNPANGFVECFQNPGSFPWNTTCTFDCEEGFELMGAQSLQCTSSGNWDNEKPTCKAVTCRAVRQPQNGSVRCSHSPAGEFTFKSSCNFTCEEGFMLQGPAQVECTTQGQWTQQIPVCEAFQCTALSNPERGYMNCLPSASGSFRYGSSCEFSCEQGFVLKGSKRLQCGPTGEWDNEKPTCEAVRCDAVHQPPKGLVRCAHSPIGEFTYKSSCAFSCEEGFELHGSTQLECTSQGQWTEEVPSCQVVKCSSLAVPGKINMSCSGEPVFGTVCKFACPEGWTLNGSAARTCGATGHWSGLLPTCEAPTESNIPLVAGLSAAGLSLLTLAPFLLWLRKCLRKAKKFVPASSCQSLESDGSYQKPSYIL

As for `C=CC(C)(O)CCC=C(C)C` (configuration not stated), the outcome is “inactive” in assay [1]; “inactive” in assay [2]; “inactive” in [3]; “inactive” in assay [4]; “inactive” with CD38, CD38 (gene 952); “inactive” with CD40, CD40 (gene 958). The outcome with CD69, CD69 (gene 969) was “inactive”; in assay [5], “inactive”; in assay [6], “inactive”; in assay [7] it was “inactive”.

As for `Cc1cc(CCC(=O)OCCOCCOCCOC(=O)CCc2cc(C)c(O)c(C(C)(C)C)c2)cc(C(C)(C)C)c1O`, the outcome is “inactive” in [1]; “inactive” in assay [2]; “inactive” in assay [3]; “inactive” in assay [4]; “inactive” with CD38, CD38 (gene 952); “inactive” with CD40, CD40 (gene 958). The outcome was “inactive” with CD69, CD69 (gene 969); “inactive” in assay [5]; “inactive” in [6]; “inactive” in [7].

For orientation: AC50 means the concentration giving half of the maximal activity seen. For `O=C1c2ccccc2C(=O)c2c(O)ccc(O)c21`, the outcome was “inactive” in [1]; “inactive” in [4]; “inactive” with CD40, CD40 (gene 958); “inactive” with CD69, CD69 (gene 969); “inactive” in assay [5]; “inactive” in [7]. Further, the AC50 in assay [2] was 3.52 µM (active); in assay [3], 1.21 µM (active); in the assay with CD38, CD38 (gene 952), 13.1 µM (active); in assay [6] it was 1.21 µM (active).

On to `CCCCCCCCCCCCCCCC(=O)OC/C=C(C)/C=C/C=C(C)/C=C/C1=C(C)CCCC1(C)C`, for which the outcome in assay [1] was “inactive”; in [2], “inactive”; in assay [3], “inactive”; with CD40, CD40 (gene 958), “inactive”; in assay [5], “inactive”; in assay [6], “inactive”. In addition, the outcome in assay [7] was inactive. Further, the AC50 in assay [4] was 20 µM (active); with CD38, CD38 (gene 952), 3.97 µM (active); with CD69, CD69 (gene 969) it was 20 µM (active).

As to `Oc1c(Cl)cc(Cl)c(Cl)c1Cc1c(O)c(Cl)cc(Cl)c1Cl`, the AC50 in assay [1] is 11.6 µM (active); in [2], 27.7 µM (active); in assay [3] it was 20 µM (active); in assay [4], 22.6 µM (active); in the assay with CD38, CD38 (gene 952) it was 2.31 µM (active); with CD40, CD40 (gene 958) it was 7.61 µM (active). Moreover, the AC50 in the assay with CD69, CD69 (gene 969) was 5.19 µM (active); in [5] it was 5.46 µM (active); in assay [6], 3.17 µM (active); in assay [7] it was 8.51 µM (active).

`CC1(C)CCC[C@]2(C)[C@H]3CCO[C@]3(C)CC[C@@H]12`: the outcome was “inactive” in [1]; “inactive” in [2]; “inactive” in assay [3]; “inactive” in assay [4]; “inactive” with CD38, CD38 (gene 952); “inactive” with CD40, CD40 (gene 958). The outcome is “inactive” with CD69, CD69 (gene 969); “inactive” in assay [5]; “inactive” in [6]; “inactive” in assay [7]. For the same compound, the AC50 was 36.6 µM (active) in the assay with CD40, CD40 (gene 958) and 26.4 µM (active) in assay [6].

With `C=C(C)[C@H]1CC=C(C)C(=O)C1`, the outcome in assay [1] is “inactive”; in assay [2], “inactive”; in assay [3] it was “inactive”; in assay [4], “inactive”; with CD38, CD38 (gene 952) it was “inactive”; with CD40, CD40 (gene 958), “inactive”. Further, the outcome with CD69, CD69 (gene 969) is “inactive”; in assay [5], “inactive”; in assay [6], “inactive”; in assay [7], “inactive”.

As for `CC(=O)Nc1ccc(C(=O)CCl)cc1`, the AC50 in assay [1] was 5.36 µM (active); in assay [2], 5.39 µM (active); in assay [3], 4.58 µM (active); in assay [4] it was 4.35 µM (active); with CD38, CD38 (gene 952) it was 3.84 µM (active); with CD40, CD40 (gene 958), 4.69 µM (active). Also, the AC50 with CD69, CD69 (gene 969) is 5.33 µM (active); in assay [5], 10.6 µM (active); in [6], 5.34 µM (active); in [7] it was 8.55 µM (active).

Turning to `O=C1OC[C@H](Cc2cccc(O)c2)[C@H]1Cc1cccc(O)c1`, the outcome in assay [1] was “inactive”; in [2], “inactive”; in [3], “inactive”; in [4], “inactive”; with CD38, CD38 (gene 952), “inactive”; with CD40, CD40 (gene 958), “inactive”. Further, the outcome with CD69, CD69 (gene 969) was “inactive”; in [5] it was “inactive”; in [6] it was “inactive”; in [7], “inactive”.

`CCCCCCC(CO)CCCC` (configuration not stated): the outcome in assay [1] is “inactive”; in assay [2] it was “inactive”; in [3] it was “inactive”; in assay [4], “inactive”; with CD38, CD38 (gene 952), “inactive”; with CD40, CD40 (gene 958) it was “inactive”. In addition, the outcome with CD69, CD69 (gene 969) is “inactive”; in [5], “inactive”; in assay [6], “inactive”; in assay [7] it was “inactive”.

(Values after PubChem BioAssay (EPA / NIEHS).)
